Where “and” joins values, the source holds several entries; their conditions need not be identical. Equal entries are not always repeated. Among all 5,500 compounds or so, about 2,000 (36%) were called active. Roughly 18% stayed inconclusive and do not appear here. No stated cut-off is given here; in the data, active means normalized growth mostly below about 0.91 (no sharp cut-off); inconclusive means no clear call, values can overlap the other calls; inactive means mostly above about 0.92. This is one part of the list.
Experiment: chemical genetic growth profiling, strain panel (AID 1159580);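 further: tested at 20 µM; growth read once vehicle control cultures reached saturation at 30 °C; 1 = growth at the plate median or of vehicle wells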
Settings: S. cerevisiae deletion strains, growth OD

Measured: normalized growth

NC(=O)CC[C@@H](N)C(=O)O
inactive: locus YAL021C, strain ccr4, stronger effect = lower value 1.02 | locus YAL026C, strain drs2, stronger effect = lower value 1.05 | locus YAL030W, strain snc1, stronger effect = lower value 1.04 | locus YBL061C, strain skt5, stronger effect = lower value 1.03 | locus YBR009C, strain hhf1, stronger effect = lower value 1.03 | locus YBR021W, strain FUR4, stronger effect = lower value 1.04 | locus YBR023C, strain chs3, stronger effect = lower value 1.03 | locus YBR171W, strain sec66, stronger effect = lower value 1.05 | locus YBR229C, strain ROT2, stronger effect = lower value 1.01 | locus YBR231C, strain swc5, stronger effect = lower value 1.02 | locus YBR279W, strain paf1, stronger effect = lower value 1.02 | locus YCL011C, strain gbp2, stronger effect = lower value 1.02 | locus YCL016C, strain dcc1, stronger effect = lower value 1.02 | locus YCL029C, strain bik1, stronger effect = lower value 1.01 | locus YCL061C, strain MRC1, stronger effect = lower value 1.02 | locus YCL069W, strain vba3, stronger effect = lower value 1.02 | locus YCR088W, strain abp1, stronger effect = lower value 1.03 | locus YDL005C, strain med2, stronger effect = lower value 1.04 | locus YDL035C, strain GPR1, stronger effect = lower value 1.06 | locus YDL040C, strain nat1, stronger effect = lower value 1.02 | locus YDL074C, strain BRE1, stronger effect = lower value 1.09 | locus YDL101C, strain DUN1, stronger effect = lower value 1.02 | locus YDL185W, strain tfp1, stronger effect = lower value 1.01 | locus YDL192W, strain arf1, stronger effect = lower value 1.03 | locus YDR001C, strain nth1, stronger effect = lower value 1.02 | locus YDR069C, strain doa4, stronger effect = lower value 1.03 | locus YDR101C, strain arx1, stronger effect = lower value 1.01 | locus YDR137W, strain rgp1, stronger effect = lower value 1.06 | locus YDR159W, strain sac3, stronger effect = lower value 1.08 | locus YDR162C, strain NBP2, stronger effect = lower value 1.05 | locus YDR195W, strain ref2 1.01 | locus YDR297W, strain sur2, stronger effect = lower value 1.02 | locus YDR318W, strain mcm21, stronger effect = lower value 0.996 | locus YDR334W, strain swr1, stronger effect = lower value 1.03 | locus YDR335W, strain msn5, stronger effect = lower value 1.04 | locus YDR388W, stronger effect = lower value 0.993 | locus YDR392W, strain spt3, stronger effect = lower value 0.937 | locus YDR502C, strain sam2, stronger effect = lower value 1.02 | locus YEL003W, strain gim4, stronger effect = lower value 1.02 | locus YEL037C, strain rad23, stronger effect = lower value 1.03 | locus YEL061C, strain CIN8 (second series), stronger effect = lower value 1.02 | locus YEL061C, strain CIN8, stronger effect = lower value 1.02 | locus YER015W, strain faa2, stronger effect = lower value 1.03 | locus YER016W, strain bim1, stronger effect = lower value 1.02 | locus YER110C, stronger effect = lower value 0.996 | locus YER111C, strain swi4, stronger effect = lower value 1.02 | locus YER155C, strain BEM2 (second series), stronger effect = lower value 0.971 | locus YER155C, strain BEM2, stronger effect = lower value 1.01 | locus YER167W, strain BCK2, stronger effect = lower value 1.02 | locus YFR010W, strain ubp6, stronger effect = lower value 1.05 | locus YGL078C, strain dbp3, stronger effect = lower value 1.03 | locus YGL086W, strain mad1, stronger effect = lower value 1.02 | locus YGL167C, strain pmr1, stronger effect = lower value 1.04 | locus YGL173C, strain kem1, stronger effect = lower value 1.04 | locus YGL227W, strain vid30, stronger effect = lower value 1.02 | locus YGL240W, strain doc1, stronger effect = lower value 1.02 | locus YGL248W, strain PDE1, stronger effect = lower value 1.02 | locus YGL253W, strain hxk2, stronger effect = lower value 1.06 | locus YGR078C, strain PAC10, stronger effect = lower value 1.04 | locus YGR135W, strain pre9, stronger effect = lower value 1.02 | locus YGR252W, strain gcn5, stronger effect = lower value 1.14 | locus YHR013C, strain ard1, stronger effect = lower value 1.07 | locus YHR027C, strain rpn1, stronger effect = lower value 1.04 | locus YHR030C, strain SLT2, stronger effect = lower value 1.02 and 1.05 | locus YHR079C, strain IRE1 (second series), stronger effect = lower value 0.987 | locus YHR079C, strain IRE1, stronger effect = lower value 1.03 | locus YHR094C, strain hxt1, stronger effect = lower value 0.984 | locus YHR129C, strain ARP1, stronger effect = lower value 1.03 | locus YHR142W, strain chs7, stronger effect = lower value 1.05 | locus YHR200W, strain rpn10, stronger effect = lower value 1 | locus YIL066C, strain RNR3, stronger effect = lower value 1.05 | locus YIL073C, strain SPO22, stronger effect = lower value 1.13 | locus YIL125W, strain kgd1, stronger effect = lower value 1.02 | locus YIR030C, strain dcg1, stronger effect = lower value 0.998 | locus YJL092W, strain hpr5, stronger effect = lower value 1.03 | locus YJL095W, strain BCK1 (second series), stronger effect = lower value 1.02 | locus YJL095W, strain BCK1, stronger effect = lower value 1.05 and 1.04 | locus YJL115W, strain asf1, stronger effect = lower value 1.02 | locus YJL129C, strain trk1, stronger effect = lower value 1.07 | locus YJL134W, strain LCB3, stronger effect = lower value 1.01 | locus YJL154C, strain vps35, stronger effect = lower value 1.02 | locus YJL164C, strain tpk1, stronger effect = lower value 1.03 | locus YJL166W, strain qcr8, stronger effect = lower value 1.04 | locus YJL168C, strain set2, stronger effect = lower value 0.989 | locus YJL187C, strain SWE1 (second series), stronger effect = lower value 1.03 | locus YJL187C, strain SWE1, stronger effect = lower value 1.06 | locus YJR043C, strain POL32, stronger effect = lower value 1.04 | locus YJR066W, strain TOR1, stronger effect = lower value 1 | locus YKL009W, strain mrt4, stronger effect = lower value 1.08 | locus YKL068W, stronger effect = lower value 1.02 | locus YKL085W, strain MDH1 (second series), stronger effect = lower value 1.01 | locus YKL085W, strain MDH1, stronger effect = lower value 1.01 | locus YKL160W, strain elf1, stronger effect = lower value 1.02 | locus YKR001C, strain vps1, stronger effect = lower value 1.05 | locus YKR026C, strain gcn3, stronger effect = lower value 1.03 | locus YKR091W, strain srl3, stronger effect = lower value 1.03 | locus YLL001W, strain dnm1, stronger effect = lower value 1 | locus YLL026W, stronger effect = lower value 1.03 | locus YLL041C, strain sdh2, stronger effect = lower value 1.02 | locus YLR027C, strain aat2, stronger effect = lower value 1.02 | locus YLR039C, strain RIC1, stronger effect = lower value 1.11 | locus YLR058C, strain SHM2, stronger effect = lower value 1.02 | locus YLR102C, strain apc9, stronger effect = lower value 0.98 | locus YLR113W, strain HOG1, stronger effect = lower value 1.02 | locus YLR221C, strain rsa3, stronger effect = lower value 1.04 | locus YLR258W, strain gsy2, stronger effect = lower value 1.02 | locus YLR262C, strain YPT6 (second series), stronger effect = lower value 1.05 | locus YLR262C, strain YPT6, stronger effect = lower value 1.1 | locus YLR268W, strain sec22, stronger effect = lower value 1.05 | locus YLR320W, strain mms22, stronger effect = lower value 1.04 | locus YLR330W, strain CHS5, stronger effect = lower value 1.03 | locus YLR342W, strain FKS1 (second series), stronger effect = lower value 1.07 | locus YLR342W, strain FKS1, stronger effect = lower value 1.03 | locus YLR357W, strain rsc2, stronger effect = lower value 1.05 | locus YLR370C, strain arc18, stronger effect = lower value 1.03 | locus YLR371W, strain rom2, stronger effect = lower value 0.993 | locus YLR384C, strain iki3, stronger effect = lower value 1.02 | locus YLR418C, strain cdc73, stronger effect = lower value 1.07 | locus YML016C, strain PPZ1, stronger effect = lower value 1.01 | locus YML032C, strain rad52, stronger effect = lower value 1.02 | locus YML120C, strain ndi1, stronger effect = lower value 1.03 | locus YML124C, strain tub3, stronger effect = lower value 1.01 | locus YMR058W, strain fet3, stronger effect = lower value 1.04 | locus YMR078C, strain ctf18, stronger effect = lower value 0.988 | locus YMR125W, strain sto1, stronger effect = lower value 1.03 | locus YMR129W, stronger effect = lower value 1.02 | locus YMR205C, strain PFK2, stronger effect = lower value 1.04 | locus YMR223W, strain ubp8, stronger effect = lower value 1.02 | locus YMR231W, strain pep5, stronger effect = lower value 1.03 | locus YMR263W, strain SAP30, stronger effect = lower value 1.02 | locus YMR307W, strain GAS1, stronger effect = lower value 1.13 | locus YNL067W, strain RPL9B, stronger effect = lower value 1.03 | locus YNL071W, strain lat1, stronger effect = lower value 1.03 | locus YNL153C, strain GIM3, stronger effect = lower value 1.02 | locus YNL183C, strain NPR1, stronger effect = lower value 1.01 | locus YNL209W, strain ssb2, stronger effect = lower value 1.02 | locus YNL233W, strain BNI4, stronger effect = lower value 1.03 | locus YNL248C, strain rpa49, stronger effect = lower value 1.05 | locus YNL250W, strain rad50, stronger effect = lower value 1.03 | locus YNL271C, strain bni1, stronger effect = lower value 1.02 | locus YNL298W, strain CLA4, stronger effect = lower value 1.02 | locus YNL307C, strain MCK1, stronger effect = lower value 0.995 | locus YNL322C, strain KRE1 (second series), stronger effect = lower value 1.02 | locus YNL322C, strain KRE1, stronger effect = lower value 1.02 | locus YNR049C, strain mso1, stronger effect = lower value 1.04 | locus YNR052C, strain pop2, stronger effect = lower value 1.03 | locus YOL012C, strain htz1 1.02 | locus YOL147C, strain pex11, stronger effect = lower value 1 | locus YOR001W, strain rrp6, stronger effect = lower value 1.04 | locus YOR061W, strain CKA2, stronger effect = lower value 1.02 | locus YOR069W, strain VPS5, stronger effect = lower value 1.01 | locus YOR070C, strain gyp1, stronger effect = lower value 1.01 | locus YOR080W, strain dia2, stronger effect = lower value 1.03 | locus YOR083W, strain WHI5, stronger effect = lower value 1.01 | locus YOR106W, strain vam3, stronger effect = lower value 1.06 | locus YOR136W, strain idh2, stronger effect = lower value 1.02 | locus YOR144C, strain elg1, stronger effect = lower value 1 | locus YOR184W, strain ser1, stronger effect = lower value 1.05 | locus YOR231W, strain MKK1, stronger effect = lower value 1.03 | locus YOR265W, strain rbl2, stronger effect = lower value 1.02 | locus YOR270C, strain vph1, stronger effect = lower value 1.1 | locus YOR290C, strain snf2, stronger effect = lower value 1.03 | locus YOR316C, strain cot1, stronger effect = lower value 0.987 | locus YPL051W, strain arl3, stronger effect = lower value 1 | locus YPL078C, strain atp4, stronger effect = lower value 1.01 | locus YPL106C, strain sse1, stronger effect = lower value 1.01 | locus YPL240C, strain hsp82, stronger effect = lower value 1.02 | locus YPL241C, strain CIN2, stronger effect = lower value 1.01 | locus YPL256C, strain CLN2, stronger effect = lower value 1.05 | locus YPR119W, strain clb2, stronger effect = lower value 0.991 | locus YPR141C, strain kar3, stronger effect = lower value 1.01 | locus YPR163C, strain tif3, stronger effect = lower value 0.99 | locus YPR167C, strain met16, stronger effect = lower value 1 | strain wtn01, stronger effect = lower value 1.06

— PubChem BioAssay AID1159580 (chemical genetic matrix, 2015)
